From PubChem BioAssay (Tox21)
“And” between values parts separate entries of the source, which are not always exact repeats. Equal entries are not always repeated. Inconclusive results are not listed. Where a call stands in place of a potency, no number is given. Some compounds were tested as several samples or in several runs, with calls that do not always agree. The source made the active and inactive calls. Unless noted, the call rests on the fitted dose curve; in most records, active means well fitted curve in the direction sought with a large enough effect in the repeat runs; inconclusive means weak or mixed curves; inactive means no such curve, though single readings can be large; an effect the other way counts as inactive or inconclusive.

Experiments:
[1] = target: Acetylcholinesterase (Homo sapiens) (UniProt P22303); experiment: Acetylcholinesterase (AChE) small molecule antagonists: enzyme-based qHTS assay with human liver microsomes (AID 1347399; calls by dose curve; further: nearly all actives have a fitted effect of over 60% in size); conditions: Potency: qHTS inhibition; outcome: qHTS inhibition
How it was run: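 Recombinant human AChE (50 mU/mL in the enzyme mix) and human liver microsomes (0.25 mg/mL final) were preincubated with compound and NADPH (0.25 mg/mL final) for 30 min at 37 C. Acetylthiocholine/DTNB was then added; thiocholine was read colorimetrically after 10 min at room temperature.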

[2] = target: Cytochrome P450 2D6 (Homo sapiens) (UniProt P10635); experiment: Cytochrome P450 Family 2 Subfamily D Member 6 (CYP2D6) small molecule antagonists: luciferase reporter qHTS assay (AID 1671196); further: nearly all actives have a fitted effect of over 50% in size
How it was run: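 Luminogenic proluciferin substrate, CYP2D6 enzyme; 10 min RT preincubation with compound, NADPH regeneration system added, 1 h RT. Stop/detection reagent, 20 min RT, luminescence read (RLU). Signal proportional to CYP activity.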

[3] = target: Cytochrome P450 2C19 (Homo sapiens) (UniProt P33261); experiment: Cytochrome P450 Family 2 Subfamily C Member 19 (CYP2C19) small molecule antagonists: luciferase reporter qHTS assay (AID 1671197); further: nearly all actives have a fitted effect of over 65% in size
How it was run: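 CYP2C19 P450-Glo, 1536-well qHTS. Cpd + enzyme/proluciferin substrate 10 min RT; + NADPH regen, 37C 1 h; stop with luciferin detection reagent, 20 min RT, luminescence (RLU). Pos ctrl ketoconazole.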

[4] = target: Cytochrome P450 2C9 (Homo sapiens) (UniProt P11712); experiment: Cytochrome P450 Family 2 Subfamily C Member 9 (CYP2C9) small molecule antagonists: luciferase reporter qHTS assay (AID 1671198); further: nearly all actives have a fitted effect of over 50% in size
How it was run: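 CYP2C9 activity was measured with a P450-Glo proluciferin substrate. Enzyme–substrate mix was held with compound for 10 min at room temperature, then NADPH regeneration solution was added for 1 h at 37C. Luciferin product was read as luminescence.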

[5] = target: Voltage-gated inwardly rectifying potassium channel KCNH2 (Homo sapiens) (UniProt Q12809); experiment: Human Ether-a-go-go-Related Gene (hERG) channel small molecule antagonists: fluorescence cell-based qHTS assay (AID 1671200); further: nearly all actives have a fitted effect of over 50% in size
How it was run: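 Quantitative HTS in hERG-U2OS cells: thallium entry through the channel reports activity, read as continuous 480/540 nm fluorescence over 2 min after stimulus addition.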

[6] = target: Cytochrome P450 1A2 (Homo sapiens) (UniProt P05177); experiment: Cytochrome P450 Family 1 Subfamily A Member 2 (CYP1A2) small molecule antagonists: luciferase reporter qHTS assay (AID 1671199); further: nearly all actives have a fitted effect of over 50% in size
How it was run: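 Luminescence readout (relative luminescence units) after luciferin detection reagent, 20 min RT. Preceded by 1 h room-temperature CYP1A2 reaction with NADPH regeneration solution following 10 min compound preincubation with enzyme and proluciferin substrate. Furafylline positive control.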

[7] = target: Cytochrome P450 3A4 (Homo sapiens) (UniProt P08684); experiment: Cytochrome P450 Family 3 Subfamily A Member 4 (CYP3A4) small molecule antagonists: luciferase reporter qHTS assay (AID 1671201); further: nearly all actives have a fitted effect of over 50% in size
How it was run: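 Inhibition of CYP3A4 is measured as loss of light: the enzyme converts a proluciferin substrate to luciferin, detected luminescently. Reaction ran 1 h at room temperature with NADPH regeneration after a 10 min compound preincubation.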
Potency means the concentration at half of the fitted maximal effect.

Chain of Cytochrome P450 2C19 (Homo sapiens) (P33261 whole entry, looked up): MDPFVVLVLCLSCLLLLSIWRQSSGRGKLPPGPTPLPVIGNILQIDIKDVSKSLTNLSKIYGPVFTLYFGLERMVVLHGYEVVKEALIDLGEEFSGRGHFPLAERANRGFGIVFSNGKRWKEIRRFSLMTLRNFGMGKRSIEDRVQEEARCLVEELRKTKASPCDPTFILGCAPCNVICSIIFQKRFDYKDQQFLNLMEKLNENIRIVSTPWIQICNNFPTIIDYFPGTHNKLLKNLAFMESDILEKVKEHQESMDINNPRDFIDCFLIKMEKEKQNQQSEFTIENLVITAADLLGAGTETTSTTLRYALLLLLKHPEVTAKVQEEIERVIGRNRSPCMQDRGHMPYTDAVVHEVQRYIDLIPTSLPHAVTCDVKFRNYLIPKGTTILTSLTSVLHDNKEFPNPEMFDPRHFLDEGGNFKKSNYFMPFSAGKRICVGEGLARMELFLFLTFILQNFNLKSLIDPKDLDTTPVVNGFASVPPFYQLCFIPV
Chain of Cytochrome P450 3A4 (Homo sapiens) (P08684 whole entry, looked up): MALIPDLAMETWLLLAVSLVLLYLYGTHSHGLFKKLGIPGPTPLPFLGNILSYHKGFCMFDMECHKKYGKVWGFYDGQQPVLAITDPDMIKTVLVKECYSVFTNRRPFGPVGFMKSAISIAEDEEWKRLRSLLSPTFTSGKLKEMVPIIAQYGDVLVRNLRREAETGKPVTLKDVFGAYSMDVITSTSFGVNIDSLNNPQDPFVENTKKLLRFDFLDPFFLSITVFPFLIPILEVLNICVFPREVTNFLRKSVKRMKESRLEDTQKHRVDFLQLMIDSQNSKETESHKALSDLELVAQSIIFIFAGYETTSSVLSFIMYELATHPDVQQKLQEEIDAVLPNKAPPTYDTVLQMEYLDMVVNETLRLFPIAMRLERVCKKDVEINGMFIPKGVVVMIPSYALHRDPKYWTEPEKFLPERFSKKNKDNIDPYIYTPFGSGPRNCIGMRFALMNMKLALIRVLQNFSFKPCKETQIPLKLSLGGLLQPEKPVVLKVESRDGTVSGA
Chain of Acetylcholinesterase (Homo sapiens) (P22303 whole entry, looked up): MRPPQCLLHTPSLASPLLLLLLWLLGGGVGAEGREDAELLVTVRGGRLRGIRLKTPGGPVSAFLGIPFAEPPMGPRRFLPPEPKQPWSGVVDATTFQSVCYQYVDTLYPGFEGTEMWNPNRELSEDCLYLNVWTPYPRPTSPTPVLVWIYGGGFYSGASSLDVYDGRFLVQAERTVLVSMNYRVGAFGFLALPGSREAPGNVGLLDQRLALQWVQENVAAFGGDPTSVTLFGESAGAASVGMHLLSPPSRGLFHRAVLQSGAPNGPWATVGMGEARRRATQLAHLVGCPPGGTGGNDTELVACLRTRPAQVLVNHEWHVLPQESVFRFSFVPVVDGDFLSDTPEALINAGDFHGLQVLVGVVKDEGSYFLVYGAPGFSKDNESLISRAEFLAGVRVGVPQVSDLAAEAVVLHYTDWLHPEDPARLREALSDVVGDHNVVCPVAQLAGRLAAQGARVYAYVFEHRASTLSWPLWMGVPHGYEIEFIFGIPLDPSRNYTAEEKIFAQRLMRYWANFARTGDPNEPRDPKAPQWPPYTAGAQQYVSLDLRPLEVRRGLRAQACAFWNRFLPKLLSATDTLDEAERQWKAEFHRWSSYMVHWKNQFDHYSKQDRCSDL
Chain of Cytochrome P450 2D6 (Homo sapiens) (P10635 whole entry, looked up): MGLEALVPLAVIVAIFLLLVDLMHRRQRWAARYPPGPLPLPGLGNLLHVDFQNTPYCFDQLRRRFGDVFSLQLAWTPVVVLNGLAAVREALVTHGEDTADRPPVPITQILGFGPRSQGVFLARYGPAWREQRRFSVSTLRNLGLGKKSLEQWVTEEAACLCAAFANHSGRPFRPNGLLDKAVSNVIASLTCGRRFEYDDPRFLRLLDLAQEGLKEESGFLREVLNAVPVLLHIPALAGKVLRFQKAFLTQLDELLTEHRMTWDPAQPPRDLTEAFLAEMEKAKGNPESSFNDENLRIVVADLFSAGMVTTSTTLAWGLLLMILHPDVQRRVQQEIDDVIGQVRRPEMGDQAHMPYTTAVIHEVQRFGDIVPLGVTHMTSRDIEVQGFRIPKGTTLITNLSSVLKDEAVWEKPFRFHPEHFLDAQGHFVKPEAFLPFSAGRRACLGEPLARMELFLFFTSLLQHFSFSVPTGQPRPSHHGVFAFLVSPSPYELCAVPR
Chain of Cytochrome P450 1A2 (Homo sapiens) (P05177 whole entry, looked up): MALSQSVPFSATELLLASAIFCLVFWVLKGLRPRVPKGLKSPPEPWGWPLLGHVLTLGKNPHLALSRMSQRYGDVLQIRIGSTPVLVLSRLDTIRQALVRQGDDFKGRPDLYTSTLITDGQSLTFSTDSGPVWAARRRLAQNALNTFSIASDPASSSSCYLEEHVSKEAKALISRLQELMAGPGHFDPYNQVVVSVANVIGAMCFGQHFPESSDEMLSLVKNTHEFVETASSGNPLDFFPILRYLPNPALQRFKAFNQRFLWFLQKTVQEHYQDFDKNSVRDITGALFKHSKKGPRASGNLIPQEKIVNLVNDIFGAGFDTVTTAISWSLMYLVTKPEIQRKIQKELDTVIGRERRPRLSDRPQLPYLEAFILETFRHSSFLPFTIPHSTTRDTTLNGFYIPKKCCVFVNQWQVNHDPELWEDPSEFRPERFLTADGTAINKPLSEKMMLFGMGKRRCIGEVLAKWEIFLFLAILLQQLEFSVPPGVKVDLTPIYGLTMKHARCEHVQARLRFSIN
Chain of Voltage-gated inwardly rectifying potassium channel KCNH2 (Homo sapiens) (Q12809 whole entry, looked up): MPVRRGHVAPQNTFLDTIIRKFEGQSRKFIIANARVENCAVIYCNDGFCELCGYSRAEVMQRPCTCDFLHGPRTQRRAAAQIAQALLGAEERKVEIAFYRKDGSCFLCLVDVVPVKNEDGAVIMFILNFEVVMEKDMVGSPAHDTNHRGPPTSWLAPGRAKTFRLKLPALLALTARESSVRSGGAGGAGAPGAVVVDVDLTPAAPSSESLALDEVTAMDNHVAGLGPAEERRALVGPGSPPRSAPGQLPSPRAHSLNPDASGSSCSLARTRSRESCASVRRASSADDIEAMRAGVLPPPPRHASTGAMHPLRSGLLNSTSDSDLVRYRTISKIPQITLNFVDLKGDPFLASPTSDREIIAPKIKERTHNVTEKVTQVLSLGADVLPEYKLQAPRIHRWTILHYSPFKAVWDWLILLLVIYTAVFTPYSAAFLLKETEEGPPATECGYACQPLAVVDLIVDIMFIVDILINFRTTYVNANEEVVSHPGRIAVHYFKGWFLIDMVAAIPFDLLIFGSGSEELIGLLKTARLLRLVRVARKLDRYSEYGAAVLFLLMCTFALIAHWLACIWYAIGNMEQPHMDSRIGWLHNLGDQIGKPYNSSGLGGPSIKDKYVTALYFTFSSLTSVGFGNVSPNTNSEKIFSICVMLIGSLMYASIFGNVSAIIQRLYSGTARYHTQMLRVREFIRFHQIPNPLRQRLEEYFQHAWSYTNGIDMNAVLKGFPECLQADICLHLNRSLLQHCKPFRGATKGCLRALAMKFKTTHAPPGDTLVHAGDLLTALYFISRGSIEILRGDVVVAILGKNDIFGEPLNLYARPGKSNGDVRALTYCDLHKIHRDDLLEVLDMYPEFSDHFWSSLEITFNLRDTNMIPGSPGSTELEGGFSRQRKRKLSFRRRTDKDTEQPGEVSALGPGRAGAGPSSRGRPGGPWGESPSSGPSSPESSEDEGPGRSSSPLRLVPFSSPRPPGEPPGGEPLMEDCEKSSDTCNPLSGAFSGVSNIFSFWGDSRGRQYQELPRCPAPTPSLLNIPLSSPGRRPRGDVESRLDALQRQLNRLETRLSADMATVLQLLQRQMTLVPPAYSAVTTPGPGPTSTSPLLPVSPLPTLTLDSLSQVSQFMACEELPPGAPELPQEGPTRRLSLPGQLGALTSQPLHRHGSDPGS
Chain of Cytochrome P450 2C9 (Homo sapiens) (P11712 whole entry, looked up): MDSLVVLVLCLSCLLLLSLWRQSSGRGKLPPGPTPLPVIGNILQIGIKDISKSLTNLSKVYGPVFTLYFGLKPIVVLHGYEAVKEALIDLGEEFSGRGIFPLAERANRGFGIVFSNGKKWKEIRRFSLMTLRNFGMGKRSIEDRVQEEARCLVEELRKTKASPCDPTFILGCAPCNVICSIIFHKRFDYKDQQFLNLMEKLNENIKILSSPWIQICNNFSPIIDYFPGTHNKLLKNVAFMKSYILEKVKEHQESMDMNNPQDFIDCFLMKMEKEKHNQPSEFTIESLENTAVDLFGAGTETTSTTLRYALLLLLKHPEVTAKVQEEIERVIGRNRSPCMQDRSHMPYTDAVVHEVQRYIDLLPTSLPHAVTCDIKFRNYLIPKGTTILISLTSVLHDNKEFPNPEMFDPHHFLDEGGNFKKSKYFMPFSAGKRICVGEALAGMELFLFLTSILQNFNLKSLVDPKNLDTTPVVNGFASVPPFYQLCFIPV

Structure (SMILES)	Potency [1]	Potency [2]	Potency [3]	Potency [4]	Potency [5]	Potency [6]	Potency [7]
N#CC(C#N)=Cc1ccc(O)c(O)c1	inactive	inactive	inactive	17.4 µM (active)	inactive	–	–
CCCCC(CC)COC(=O)c1c(Br)c(Br)c(Br)c(Br)c1C(=O)OCC(CC)CCCC (stereo not drawn)	inactive	inactive	inactive	inactive	inactive	inactive	inactive
ClCc1ccccc1Cl	inactive	inactive	inactive	inactive	inactive	–	inactive
C#CC(O)(C=CCl)CC (stereo not drawn)	inactive	inactive	inactive	inactive	inactive	inactive	inactive
CN1CC[C@]23c4c5ccc(O)c4O[C@H]2[C@@H](O)CC[C@H]3[C@H]1C5	inactive	44 µM (active)	inactive	inactive	inactive	inactive	inactive
O=C(O)c1ccc(=O)[nH]c1	inactive	inactive	inactive	inactive	inactive	inactive	inactive
C[N+]1(CCF)[C@@H]2CC[C@H]1CC(OC(=O)C(O)(c1ccccc1)c1ccccc1)C2 (stereo partly drawn)	inactive	17.4 µM (active)	inactive	inactive	inactive	inactive	inactive
CCCCNC(=O)OCC#CI	inactive	31.6 µM (active) and 35.6 µM (active)	2.81 µM (active) and 2.52 µM (active)	5 µM (active) and 5.03 µM (active)	inactive	3.54 µM (active) and 5.64 µM (active)	3.54 µM (active) and 5.64 µM (active)
CC(C)[C@@H](C(=O)O[C@@H](C#N)c1cccc(Oc2ccccc2)c1)c1ccc(Cl)cc1	inactive	32.2 µM (active) and inactive	9.07 µM (active) and 31.7 µM (active)	7.21 µM (active) and 12.6 µM (active)	inactive	inactive	inactive
CCCN(CCOc1c(Cl)cc(Cl)cc1Cl)C(=O)n1ccnc1	inactive	363 nM (active) and 1 µM (active)	22.9 nM (active) and 50.2 nM (active)	457 nM (active) and 796 nM (active)	12.6 µM (active) and 19.5 µM (active)	129 nM (active) and 224 nM (active)	32.4 nM (active) and 100 nM (active)
COC1=CC(=O)O[C@@H](/C=C/c2ccc3c(c2)OCO3)C1	inactive	34.1 µM (active)	8.56 µM (active)	2.71 µM (active)	inactive	3.41 µM (active)	4.81 µM (active)
CC(C)(C)NCC(O)c1ccccc1Cl (stereo not drawn)	inactive	9.77 µM (active)	inactive	inactive	inactive	inactive	inactive
C=CCOCC1CO1 (stereo not drawn)	inactive	inactive	inactive	inactive	inactive	–	30.9 µM (active)
O=CC=O	inactive	inactive	inactive	inactive	inactive	inactive	inactive
CCOP(=S)(S)OCC	inactive	inactive	33.4 µM (active)	21.1 µM (active)	inactive	–	inactive
CCCCCCCCCCCCCCCl	inactive	inactive	inactive	inactive	inactive	–	inactive
C=CCOC(=O)C(C)(C)OC(=O)c1cc(-n2c(=O)cc(C(F)(F)F)n(C)c2=O)ccc1Cl	inactive	27.7 µM (active)	49.3 µM (active)	15.6 µM (active)	inactive	–	–
C[C@]12CC[C@H]3[C@@H](CCC4=CC(=O)CC[C@@H]43)[C@@H]1CC[C@@H]2OC(=O)CCc1ccccc1	inactive	inactive	inactive	30.9 µM (active)	–	inactive	inactive
CCC(C)(C)O	inactive	inactive	inactive	inactive	inactive	–	inactive
CCC(C)Cl (stereo not drawn)	inactive	inactive	inactive	inactive	inactive	–	inactive

Structure (SMILES)	Potency [1]	Potency [2]	Potency [3]	Potency [4]	Potency [5]	Potency [6]	Potency [7]
CCC1CCC(=O)O1 (stereo not drawn)	inactive	inactive	45.2 µM (active)	inactive	inactive	–	inactive
CCCCCCCCP(=O)(O)O	inactive	inactive	inactive	inactive	inactive	–	inactive
c1ccc2c(c1)sc1ccccc12	inactive	inactive	39.9 µM (active) and inactive	inactive	inactive	3.17 µM (active) and 2.57 µM (active)	inactive
Nc1cccc2ccccc12	inactive	31.9 µM (active) and 31.7 µM (active)	16 µM (active) and 20 µM (active)	35.8 µM (active) and 50.2 µM (active)	inactive	10.1 µM (active) and 5.64 µM (active)	35.6 µM (active)
CCCCCCCCCCCC[N+](C)(C)CCOc1ccccc1	inactive	3.56 µM (active) and 4.36 µM (active)	56.4 µM (active)	63.3 µM (active)	776 nM (active) and 1.34 µM (active)	79.7 µM (active) and inactive	inactive
CC(Oc1cc(Cl)c(Cl)cc1Cl)C(=O)O (stereo not drawn)	inactive	inactive	inactive	31.8 µM (active)	inactive	–	–
CCOC(=O)NC(O)C(Cl)(Cl)Cl (stereo not drawn)	inactive	inactive	–	inactive	inactive	inactive	–
COc1ccc2c(c1OC)C(=O)O[C@H]2[C@@H]1c2cc3c(cc2CCN1C)OCO3	inactive	–	3.89 µM (active)	5.49 µM (active)	–	inactive	–
Cc1nnc(-c2ccccc2)c(=O)n1N	inactive	inactive	inactive	–	inactive	35.6 µM (active)	–
CC(=O)OC(c1ccccc1)C(Cl)(Cl)Cl (stereo not drawn)	inactive	inactive	inactive	–	–	inactive	inactive
O=C([O-])c1ccccn1.O=C([O-])c1ccccn1.O=C([O-])c1ccccn1.[Cr+3]	inactive	79.9 µM (active)	–	–	inactive	79.9 µM (active)	–
NC(=S)c1c(Cl)cccc1Cl	inactive	inactive	inactive	–	inactive	28.3 µM (active)	28.3 µM (active)
CCCC[P+](CC)(CCCC)CCCC (tested in a mixture with another compound)	inactive	0.0716 µM (active)	–	inactive	24.7 µM (active)	inactive	inactive
Oc1cccc(Cl)c1	inactive	inactive	–	inactive	inactive	–	inactive
O=S(=O)(Cl)Cl	inactive	inactive	–	inactive	inactive	inactive	inactive
CCC1(CC)C(=O)NC(=O)NC1=O	inactive	inactive	–	inactive	inactive	inactive	inactive
CCCCCl	inactive	18.3 µM (active)	41 µM (active)	–	inactive	57.9 µM (active)	–
CN1C[C@H](C(=O)N[C@]2(C)O[C@@]3(O)[C@@H]4CCCN4C(=O)[C@H](Cc4ccccc4)N3C2=O)C=C2c3cccc4[nH]cc(c34)C[C@H]21	inactive	28.4 µM (active) and inactive	28.4 µM (active) and 18.6 µM (active)	–	22 µM (active)	20.1 µM (active)	–
Nc1cc(Cl)cc(C(=O)O)c1Cl	inactive	39.6 µM (active) and inactive	inactive	–	inactive	–	inactive
O=[N+]([O-])c1cc(Cl)c(Cl)cc1Cl	inactive	inactive	–	inactive	inactive	5.61 µM (active)	inactive

Structure (SMILES)	Potency [1]	Potency [2]	Potency [3]	Potency [4]	Potency [5]	Potency [6]	Potency [7]
C[C@H]1O[C@H](OC2[C@@H](O)[C@@H](O)C(O)[C@H](O)[C@H]2O)[C@@H](N)C[C@@H]1N=C(N)C(=O)O (stereo partly drawn)	inactive	inactive	inactive	inactive	inactive	–	inactive
OCCSSCCO	inactive	inactive	56.4 µM (active)	–	inactive	–	inactive
Cc1nc(N(C)C)nc(OC(=O)N(C)C)c1C	63.3 µM (active)	inactive	79.6 µM (active)	–	inactive	22.4 µM (active)	inactive
CCC(=O)O[C@@H]1C=C2CCC3C(CCC4(C)C3CC[C@@H]4OC(=O)CC)C2CC1 (stereo partly drawn)	inactive	inactive	–	15.5 µM (active)	inactive	–	inactive
O=C(Cl)OCCOCCOC(=O)Cl	inactive	79.6 µM (active)	–	–	inactive	–	inactive
CCSCc1ccccc1OC(=O)NC	inactive	inactive	inactive	–	inactive	63.3 µM (active)	inactive
CC(Oc1cccc(Cl)c1)C(=O)O (stereo not drawn)	inactive	inactive	inactive	–	inactive	inactive	–
CCOC(=O)c1cncn1C(C)c1ccccc1 (stereo not drawn)	inactive	inactive	–	12.3 µM (active)	inactive	–	–
CC(O)CN1CCN(CC(=O)[O-])CCN(CC(=O)[O-])CCN(CC(=O)[O-])CC1.[Gd+3] (stereo not drawn)	inactive	inactive	–	–	inactive	inactive	inactive
CN(C)N	inactive	inactive	–	inactive	inactive	35.6 µM (active)	–
CN[C@@H](C)[C@H](O)c1ccccc1	inactive	–	inactive	inactive	inactive	inactive	–
C=C(Cl)Cl	inactive	inactive	75.6 µM (active)	–	inactive	–	inactive
CCCCOC(=O)CCC(=O)OCCCC	inactive	inactive	–	–	inactive	20 µM (active)	inactive
CCOC(=O)C1OC1(C)c1ccccc1 (stereo not drawn)	inactive	71.6 µM (active) and inactive	35.9 µM (active) and 71 µM (active)	–	inactive	–	inactive
CN(C1CCCCC1)C1CCCCC1	inactive	3.17 µM (active)	inactive	–	inactive	inactive	–
CC[N+]1(C)CCCC(OC(=O)C(O)(c2ccccc2)c2ccccc2)C1 (stereo not drawn)	inactive	2.75 µM (active)	inactive	–	inactive	inactive	–
CCCCC#N	inactive	inactive	–	inactive	inactive	inactive	inactive
COC(=O)Cc1ccccc1	inactive	inactive	inactive	–	inactive	inactive	inactive
